Compounds with a hit are over-represented: about 2.9% of the library has one in this group of screens.
KDM5B inhibitor – blocks human KDM5B histone demethylase activity. Q9UGL1. KDM5B demethylase, FDH-coupled NADH fluorescence (FDH is formaldehyde dehydrogenase). Potency, µM (series often up to 57.7 µM), actives largely listed as inhibitors. 220,000 compounds, 2.6% hits. AID 1347165; also: potency is read from the fitted curve at half-maximal effect; 0% is about no effect; nearly all actives have a fitted effect of over 70% in size
Target sequence (Q9UGL1 whole entry, looked up): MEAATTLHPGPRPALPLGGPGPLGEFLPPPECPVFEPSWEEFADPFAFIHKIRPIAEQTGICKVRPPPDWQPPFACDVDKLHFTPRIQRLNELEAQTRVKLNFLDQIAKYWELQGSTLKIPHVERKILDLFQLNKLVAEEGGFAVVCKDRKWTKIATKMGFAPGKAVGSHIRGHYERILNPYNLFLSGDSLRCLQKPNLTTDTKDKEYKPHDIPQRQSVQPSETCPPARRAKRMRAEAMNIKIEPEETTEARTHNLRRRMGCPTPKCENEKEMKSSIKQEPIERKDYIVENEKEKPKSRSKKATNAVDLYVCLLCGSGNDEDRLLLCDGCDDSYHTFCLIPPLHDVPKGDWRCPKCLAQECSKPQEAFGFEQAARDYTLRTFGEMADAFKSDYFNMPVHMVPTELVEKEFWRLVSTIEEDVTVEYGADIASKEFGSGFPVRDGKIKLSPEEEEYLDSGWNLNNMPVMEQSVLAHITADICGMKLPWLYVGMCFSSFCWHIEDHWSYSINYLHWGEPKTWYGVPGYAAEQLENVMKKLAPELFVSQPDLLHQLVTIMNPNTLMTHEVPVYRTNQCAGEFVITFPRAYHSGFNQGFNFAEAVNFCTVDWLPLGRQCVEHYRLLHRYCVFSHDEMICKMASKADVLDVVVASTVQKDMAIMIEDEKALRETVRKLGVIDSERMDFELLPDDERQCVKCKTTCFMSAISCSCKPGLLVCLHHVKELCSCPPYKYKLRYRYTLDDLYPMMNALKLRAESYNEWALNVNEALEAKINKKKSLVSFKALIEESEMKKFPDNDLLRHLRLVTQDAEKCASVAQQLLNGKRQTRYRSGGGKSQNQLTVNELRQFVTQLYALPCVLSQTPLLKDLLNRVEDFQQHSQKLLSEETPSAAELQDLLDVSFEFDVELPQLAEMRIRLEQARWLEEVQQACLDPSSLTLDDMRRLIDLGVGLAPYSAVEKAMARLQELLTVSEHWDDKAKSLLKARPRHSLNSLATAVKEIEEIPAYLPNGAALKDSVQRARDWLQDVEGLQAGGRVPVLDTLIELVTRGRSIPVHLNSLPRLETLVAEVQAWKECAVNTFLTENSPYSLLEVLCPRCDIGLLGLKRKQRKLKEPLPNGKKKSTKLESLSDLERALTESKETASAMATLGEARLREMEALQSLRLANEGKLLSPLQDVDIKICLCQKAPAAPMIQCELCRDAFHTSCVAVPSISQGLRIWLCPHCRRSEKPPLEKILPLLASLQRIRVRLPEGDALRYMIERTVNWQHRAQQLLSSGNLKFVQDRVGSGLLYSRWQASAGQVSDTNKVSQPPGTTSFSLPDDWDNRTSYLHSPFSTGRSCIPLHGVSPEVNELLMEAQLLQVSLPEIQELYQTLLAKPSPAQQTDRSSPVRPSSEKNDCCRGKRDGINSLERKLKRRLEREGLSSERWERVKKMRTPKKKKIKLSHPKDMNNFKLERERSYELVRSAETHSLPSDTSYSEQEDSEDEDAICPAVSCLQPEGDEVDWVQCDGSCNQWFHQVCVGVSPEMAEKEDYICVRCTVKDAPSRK
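Coupled FDH/NAD⁺ fluorescence readout. KDM5BΔAP 200 nM final; compound titration, 10 min RT preincubation; substrate mix 12.5 µM H3K4me3, 25 µM 2-OG, 50 µM Fe(II), 100 µM ascorbate, 0.25 mM NAD⁺, 0.25 U/mL FDH; ΔRFU over 30 min.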
SNCA viab count – counter-screen for SNCA expression inhibitors: cell viability | HEK-293-SNCA-luc viability, GF-AFC fluorescence, 24 h | Potency, µM (series often up to 57.1 µM), for inactives: at the top dose activity change, negative = cytotoxicity, usual class: cytotoxic | 150,000 compounds, 0.12% hits | AID 1671193;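 also: potency is read from the fitted curve at half-maximal effect; 0% = DMSO-treated cells and -100% = medium-only wells without cells; nearly all actives have a fitted effect of over 30% in size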
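Cytotoxicity counterscreen: after 24 h compound treatment of genome-edited SNCA-luciferase HEK-293 cells, live-cell protease substrate GF-AFC read by fluorescence after 30 min; activity scaled between DMSO (0%) and medium-only (-100%), curves Hill-fitted.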
IP6K1 inh – inhibitors of human IP6K1 | 140,000 compounds, 0.81% hits | IP6K1 kinase, ADP-Glo luminescence, 2 h; active compounds read low | Q92551 | activity change, % (series mostly up to about 58 µM) | AID 1645851; in the data active = activity change below about -25%; also: % is scaled to controls: 0 for no effect and ±100 for the full control effect
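ADP-Glo luminescence measures ADP made by human IP6K1 during a 2 h RT reaction with ATP/IP6 (mix at 1.3 mM/130 uM); top library doses 57.5 and 19.1 uM final.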
SNCA expr inhib – inhibitors of alpha-synuclein (SNCA) gene expression | 140,000 compounds, 0.17% hits | Potency, µM (doses to about 57.2 µM), for the others: at the top dose activity change, negative = inhibition, actives largely listed as inhibitors | AID 1671194 | HEK-293 SNCA-luciferase knock-in, luminescence, 24 h;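 also: potency is read from the fitted curve at half-maximal effect; plate controls were DMSO cells for no effect and cell-free wells for full effect; nearly all actives have a fitted effect of over 45% in size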
An asterisk follows results filed as active; i = inactive; ? = inconclusive; · = no result given; ! = a repeat was not active; [ ] = remark or other dose. Unless noted, calls follow the shape of the dose curve; as a rule, active = well fitted curve in the direction sought with a large enough effect; inconclusive = small, poorly fitted or top-dose-only effect, or another doubt; inactive = no such curve, though single readings can be large; an effect the other way counts as inactive or inconclusive.

SMILES	KDM5B inhibitor	SNCA viab count	IP6K1 inh	SNCA expr inhib
CCC[C@@H]1CN(C(=O)c2ccc(-c3ccc(C)o3)cc2)C[C@H]1NC(C)=O	28µM*	1%	20	-16%
Cn1ccc(NC(=O)c2ccc3c(c2)NC(C)(CCCCc2ccccc2)CO3)n1 (centres undefined)	32µM*	-13%[87.6 µM]	4	-26%[87.6 µM]
COc1cc(F)ccc1-c1nc(N2CCOCC2)cc2c1CN(c1ccccc1)C2=O	10µM*	5%[87.6 µM]	4	-26%[87.6 µM]
Cc1cc(Nc2cccc(Cl)c2C)n2nc(Cc3ccccc3)nc2n1	i	13%	33	22%
CN(Cc1nccs1)c1ccc(-c2nc(-c3ccccc3F)no2)cn1	22µM*	-3%	-2	24%
CCc1ccc(NC(=O)N2CCc3c(c4ccccc4n3C)C2)cc1	28µM*	5%	-2	30%
Cc1cn2nc(C(=O)NCc3ccc(C(F)(F)F)cc3)cc2c(N2CCSCC2)n1	28µM*	4%	0	-2%
O=C(Nc1cccc(F)c1)c1ccc(Cn2ccn3nc4c(c3c2=O)CCCC4)cc1	25µM*	-30%	44	?
CC(C)c1noc(-c2ccc(N(C)CC(O)c3ccccc3)nc2)n1 (centres undefined)	?	?	11	98%
COCCNc1nc2cc(C(=O)N[C@@H]3CC[C@@H](N)C3)ccc2n1C	22µM*	-1%	-7	2%
COc1ccc(Cn2c(=O)c(C(=O)N3CCN(C(=O)c4ccc(Cl)cc4)CC3)nc3cccnc32)cc1	·	-15%	0	10%
Fc1cccc(-n2nc(C3CCOCC3)nc2CNC2CC2)c1	i	-19%	5	-2%
CCn1ccc(C(=O)N2C[C@@H](COC)[C@H](c3nc(C)no3)C2)n1	i	?	-6	?
CC(C)c1noc(-c2cccn3c(CNC(=O)c4ccncc4)nnc23)n1	?	-8%	5	6%
COc1nc2nc(CC3CC3)n(C)c2cc1-c1ccnc(C)c1	40µM*	-5%[87.6 µM]	9	14%[87.6 µM]
COCCn1ccc2c(C3=CCOCC3)nc(-c3cccc(O)c3)cc21	40µM*	-12%[87.6 µM]	0	6%[87.6 µM]
O=C1CC2(CCN(C(=O)c3ccccn3)CC2)Oc2ccccc21	32µM*	0%[87.6 µM]	5	-3%[87.6 µM]
S=C1N[C@H]2CCCC[C@@H]2N1	i	·	·	·
Cc1ccc(NC(=O)c2ccc(N(Cc3ccccc3)S(C)(=O)=O)cc2)cc1	i	2.8µM*	-8	21%
CCNC(=O)N1CCc2nc(N3CCN(CC)CC3)sc2C1	?	5%	6	-10%
CCc1ccc(C(C)NC(=O)CN2CSCC2=O)cc1 (centres undefined)	i	·	·	·
COc1ccc(C(=O)N2CCC(C(=O)N3CCCCCCNC(=O)CC3)CC2)c(OC)c1	i	?	-1	3%
CN(C(=O)c1ccc2c(c1)N(Cc1ccccc1F)C(=O)c1ccccc1S2)C1CCCCC1	?	?	-9	?
Cc1cc(=O)n(CC(=O)Nc2cccc(Cl)c2)c(N2CCc3ccccc3C2)n1	13µM*	?	-3	?
COc1ccc(OCC2(C)COc3ccc(C(=O)N4CCN(C)C(=O)C4)cc3N2)cc1 (centres undefined)	i	9%[87.6 µM]	-8	4%[87.6 µM]
SMILES	KDM5B inhibitor	SNCA viab count	IP6K1 inh	SNCA expr inhib
CCC(O)CNc1ccc(-c2nc(COC)no2)cn1 (centres undefined)	32µM*	13%	5	53%
COc1cc(/C=N\NC(=O)c2cccnc2)ccc1OC(=O)c1ccccc1Cl	i	·	·	·
Cc1cccc(NC(=O)c2cc3c(N4CCSCC4)nc(C)cn3n2)c1	32µM*	-4%	1	47%
O=Cc1cccc(-c2ccc(C(=O)O)o2)c1	126µM*	4%[87.6 µM]	-20	27%[87.6 µM]
CCc1ccccc1Nc1nn2c(=O)c3ccc(C(=O)NC(C)c4ccccc4)cc3nc2s1 (centres undefined)	?	-15%	-12	?
N#CC1CCN(C(=O)c2nc(-c3ccc(Cl)cc3Cl)c3ccccn23)CC1	28µM*	-10%	20	53%
CCNc1ncc(C(=O)N[C@H](c2cccs2)C2CC(O)C2)cn1 (some centres undefined)	22µM*	2%	13	?
CC(NC(=O)COc1ccc(F)cc1)C(=O)N1CCN(c2ccccn2)CC1 (centres undefined)	28µM*	-12%	12	?
CCOC(=O)c1c(C)[nH]c(C)c1S(=O)(=O)N1CCCC(C(=O)NCc2cccc(C)c2)C1 (centres undefined)	i	5%	5	-14%
COc1ncccc1Nc1cnc2ccc(N(C)Cc3ccc(F)cc3)nn12	32µM*	9%[87.6 µM]	-12	?
CCOc1cc(C2C(C(=O)OC)=C(C)NC3=C2C(=O)c2ccccc23)c(Br)cc1OC (centres undefined)	?	3%	-2	-18%
Cc1cc(NC(=O)c2cc3n(n2)CC(c2ccc4c(c2)OCO4)OC3)ccc1F (centres undefined)	28µM*	-6%	22	-18%
CN(C)CCOc1cccc2c1c(NC(=O)c1ccn[nH]1)nn2-c1ccc(F)cc1	?	-12%	3	25%
CCCc1noc(-c2cccn3c(CNC(=O)CC4CCCCC4)nnc23)n1	?	2%	18	18%
c1cc2c(cc1N1CCC(N[C@H]3C[C@@H]4OCC[C@H]34)CC1)CCC2	i	-1%	29	41%
O=C1Nc2ccccc2CN(CC2CC2)C12CCNC2 (centres undefined)	i	-14%[87.6 µM]	10	7%[87.6 µM]
O=C(Nc1cn[nH]c1)C1CCCN(c2ncccc2C(F)(F)F)C1 (centres undefined)	i	·	·	·
Cc1ccc(Cn2c(C3CCN(C(=O)c4cc(C)cc(C)c4)CC3)n[nH]c2=O)cc1	i	4%	0	-6%
COC(=O)[C@@H]1Cc2ncn(Cc3ccc(OC)cc3)c2CN1S(=O)(=O)c1cccc2c(N(C)C)cccc12	18µM*	-2%	22	-7%
CC(O)CCn1ccc2[nH]c(=O)c(C#N)cc2c1=O (centres undefined)	i	14%	-17	4%
COc1ccc(C(=O)NCCn2ccn3nc(-c4cccc(OC)c4)cc3c2=O)cc1	22µM*	-22%	-9	1%
Cc1ccc(NC(=O)C2(CCO)CCN(c3ncccn3)C2)cc1 (centres undefined)	28µM*	0%	11	?
O=C(Cn1cccc1-c1nc(-c2ccc3c(c2)OCO3)no1)N1CCCc2ccccc21	32µM*	?	36	18%
O=C(Cc1ccc(F)cc1)NCCn1ccn2nc(-c3ccc(F)cc3)cc2c1=O	i	6%	-5	-7%
Cn1cccc1CN1CCC2(CC1)CN(c1ncccn1)CC2CO (centres undefined)	32µM*	-10%	1	-22%
CC(C)N(CC1CC1)C(=O)CC1COc2ccc(C(=O)N(C)C)cc2N1C (centres undefined)	?	11%	7	9%
C=CC(=O)Nc1cccc(Oc2nc(Nc3ccc(N4CCN(C)CC4)cc3)ncc2Cl)c1	·	3µM*!	37	9%
